Several values for one entry are separate records, joined by “and”; a condition that tells them apart may be missing. Identical values can stand only once. Unmarked numbers belong to inactive results. Inconclusive results are not listed. A call without a number means that no potency is given here. Activity calls are given as the source filed them. Unless noted, calls follow the shape of the dose curve; as a rule, active = well fitted curve in the direction sought with a large enough effect; inconclusive = small, poorly fitted or top-dose-only effect, or another doubt; inactive = no such curve, though single readings can be large; an effect the other way counts as inactive or inconclusive.
What was measured:
[1] = molecular target: Mitogen-activated protein kinase 10 (Mus musculus) (UniProt Q61831); assay: JNK3 AlphaScreen Assay (AID 530; active = well fitted curve in either direction with a large enough effect, not every such curve was filed as active;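 also: kinase came from lysate of stimulated human HepG2 cells; signal reports phosphorylation of biotinylated GST-cJun 1-79 at Ser73 with 10 µM ATP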)
Summary of the method: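 Inhibitors reduce antibody binding to phosphorylated biotin-cJun, lowering AlphaScreen luminescence. Lysates from HepG2 cells pre-activated by IL-1beta plus TNF-alpha supplied JNK3; compounds were titrated.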

[2] = Cell Viability - N2a (AID 540); settings: N2a mouse neuroblastoma cell viability; at 92.2 µM (top of the series); also: nearly all actives have a fitted effect of over 45% in size
Summary of the method: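 Mouse neuroblastoma N2a cells, 1500/well, exposed to compounds 40 h at 37 °C in complete medium. Viability measured as cellular ATP by CellTiter-Glo luminescence; AC50 from Hill fits of concentration-response.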

[3] = Cell Viability - NIH 3T3 (AID 541); settings: NIH 3T3 cell viability, qHTS; activity change, negative = cytotoxicity: at 92.2 µM (top of the series); also: nearly all actives have a fitted effect of over 25% in size
Summary of the method: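 Mouse NIH 3T3 fibroblasts, 1000 cells/well, rested 5 hr at 37 °C, then exposed to compound for 40 hr at 37 °C in complete medium. Viability read as intracellular ATP by CellTiter-Glo luminescence; AC50 from Hill-equation fits of concentration-response data.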

[4] = Cell Viability - HUV-EC-C (AID 542); also: nearly all actives have a fitted effect of over 35% in size
Summary of the method: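 HUV-EC-C human vascular endothelial cells, 1000/well, exposed to compound for 40 hr at 37 °C in complete medium. Intracellular ATP was read by CellTiter-Glo luminescence. AC50 came from Hill-equation fits of concentration-response data.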

[5] = Cell Viability - H-4-II-E (AID 543); also: nearly all actives have a fitted effect of over 35% in size; also: potency is read from the fitted curve at half-maximal effect
Summary of the method: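 Rat hepatoma H-4-II-E cells, 1500 per well, treated 40 h at 37 °C in complete medium. Cellular ATP read by CellTiter-Glo luminescence; AC50 from Hill fits of concentration-response.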

[6] = Cell Viability - SH-SY5Y (AID 544); also: nearly all actives have a fitted effect of over 55% in size; also: potency is read from the fitted curve at half-maximal effect
Summary of the method: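 SH-SY5Y human neuroblastoma cells (1500/well) incubated 5 h, then compound-treated 40 h at 37 °C in complete medium. Viability read as intracellular ATP by CellTiter-Glo luminescence after 20 min; AC50 from Hill-equation fits of qHTS concentration-response.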

[7] = Cell Viability - Mesenchymal (AID 546);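 also: cells exposed to compound for 40 hours before reading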
Summary of the method: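 Normal human renal glomerulus-derived kidney mesenchymal cells, 1000 per well in complete medium, were treated with compounds for 40 hr at 37 °C. Viability was read as intracellular ATP by CellTiter-Glo luminescence; AC50 values came from Hill-equation fits of qHTS concentration-response data.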

[8] = Cellular Toxicity (caspase-3) HepG2 (AID 654);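 also: cells exposed to compound for 16 hours before reading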
Summary of the method: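 HepG2 cells (1500/well) were treated 16 h at 37 °C in complete medium, then caspase 3/7 activity was read by Caspase-Glo luminescence. Data were normalized to DMSO and 100 uM tamoxifen; AC50 came from Hill-equation fits of qHTS concentration-response.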

[9] = Cellular Toxicity (caspase-3) Jurkat (AID 655);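 also: cells exposed to compound for 16 h at 37 °C before reading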
Summary of the method: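 qHTS in human Jurkat T-cell leukemia line: 16 hr compound treatment at 37 °C, caspase-3/7 activity measured by Caspase-Glo luminescence. AC50 derived from Hill equation.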

[10] = Cellular Toxicity (caspase-3) BJ (AID 658); settings: Potency: caspase-3 activation; also: potency is read from the fitted curve at half-maximal effect
Summary of the method: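 Luminescent aminoluciferin-substrate cleavage reports caspase 3/7 activity in normal human BJ fibroblasts after 16 hr compound exposure at 37 °C. Normalized to DMSO (basal) and 10 uM staurosporine (100%); AC50 from Hill fit of concentration-response.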

[11] = Cellular Toxicity (caspase-3) MRC-5 (AID 659)
Summary of the method: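 Luminescence from caspase-cleaved aminoluciferin substrate (Caspase-Glo 3/7, 1 hr RT) reports caspase 3/7 activity in MRC-5 lung fibroblasts after 16 hr compound exposure. Normalized to DMSO basal and 10 uM staurosporine as 100%; AC50 from Hill fits.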

[12] = Cellular Toxicity (caspase-3) Mesangial (AID 660);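 also: cells exposed to compound for 16 h before the caspase read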
Summary of the method: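 Human renal glomerular mesangial cells, 1000/well, 5 h at 37 C before 16 h compound treatment. Caspase-Glo 3/7 luminescence after 20 min; normalized to DMSO and 100 uM tamoxifen, AC50 from Hill fit.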

[13] = Cellular Toxicity (caspase-3) SK-N-SH (AID 661); settings: SK-N-SH caspase-3 activation, qHTS; caspase-3 activation: at 91.7 µM (top of the series), DMSO as zero, staurosporine as full; also: potency is read from the fitted curve at half-maximal effect
Summary of the method: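 Human SK-N-SH neuroblastoma cells, 1500/well, were exposed to compounds for 16 hours at 37 °C. Caspase-Glo 3/7 luminescence was normalized to DMSO (basal) and 10 uM staurosporine (100%), and AC50 came from a Hill fit.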

[14] = Cellular Toxicity (caspase-3) H-4-II-E (AID 663);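 also: cells exposed to compound for 16 hr before readout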
Summary of the method: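 Luminescence from caspase-cleaved aminoluciferin substrate, read 20 min after reagent addition, reports caspase 3/7 activation in rat H-4-II-E cells after 16 hr compound exposure. Normalized to DMSO (basal) and 100 uM tamoxifen (100%); AC50 from Hill fits.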

[15] = Cellular Toxicity (caspase-3) Hek293 (AID 664); settings: HEK293 caspase-3 activation, DMSO = 0%, 100 µM tamoxifen = 100%; at 92.2 µM (top of the series);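 also: cells exposed to compound for 16 h at 37 °C before readout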
Summary of the method: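 HEK293 cells in complete medium treated 16 h at 37 °C, then Caspase-Glo 3/7 luminescence read after 20 min at room temperature. Normalized to DMSO and 100 uM tamoxifen; AC50 from Hill fit of concentration-response.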

[16] = Cellular Toxicity (caspase-3) N2a (AID 665);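 also: compound exposure lasted 16 h at 37 °C before readout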
Summary of the method: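 Mouse N2a neuroblastoma cells, 1500 per well, treated 16 h at 37 °C in complete medium; caspase-3/7 activity by Caspase-Glo luminescence after 1 h. Normalized to DMSO and 10 uM staurosporine; AC50 from Hill fits.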

[17] = Cellular Toxicity (caspase-3) NIH 3T3 (AID 666)
Summary of the method: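 Mouse NIH 3T3 fibroblasts (1000/well) treated 16 h at 37 C; caspase-3/7 activity measured by Caspase-Glo 3/7 luminescence after 20 min. Normalized to DMSO and 100 uM tamoxifen; AC50 from Hill fits.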

Compound | outcome [1] | activity change, negative = cytotoxicity [2] | activity change, negative = cytotoxicity [3] | Potency [4] | Potency [5] | Potency [6] | outcome [7] | outcome [8] | Potency [9] | Potency [10] | outcome [11] | outcome [12] | Potency [13] | outcome [14] | caspase-3 activation [15] | outcome [16] | outcome [17] | caspase-3 activation [13]
OCC(O)CO | inactive | -3.4% and 8.03% | -10.7% and -2.8% | inactive | inactive | inactive | inactive | inactive | inactive | inactive | inactive | inactive | inactive | inactive | 3.75% and 1.59% | inactive | inactive | –
O=c1n(CC2CO2)c(=O)n(CC2CO2)c(=O)n1CC1CO1 (configuration not stated) | – | – | -138% (active) | – | 39.8 µM (active) | 0.631 µM (active) | – | inactive | – | inactive | inactive | inactive | 15.8 µM (active) | inactive | 3.19% | inactive | inactive | –
CCCCC | inactive | 6.23% | -10.6% | inactive | inactive | inactive | inactive | inactive | inactive | inactive | inactive | inactive | inactive | inactive | 2.68% | inactive | inactive | –
NC(N)=O | – | 12.5% | -1.75% | inactive | inactive | inactive | inactive | inactive | inactive | inactive | inactive | inactive | inactive | inactive | 1.05% | inactive | inactive | –
Nc1ncnc2c1ncn2[C@H]1CC[C@@H](CO)O1 | inactive | 6.32% | 7.1% | inactive | inactive | inactive | inactive | inactive | – | inactive | inactive | inactive | inactive | inactive | 2.37% | inactive | inactive | –
C=C1C(CCl)(CCl)C2(Cl)C(Cl)C(Cl)C1(Cl)C2(Cl)Cl (configuration not stated) | – | -112% (active) | -80.2% (active) | – | 50.1 µM (active) | 31.6 µM (active) | – | inactive | – | 63.1 µM (active) | – | – | – | – | 252% (active) | – | inactive | 90.5% (active)
CC(C)O | inactive | -11.4% | – | inactive | inactive | inactive | inactive | inactive | inactive | inactive | inactive | inactive | inactive | inactive | 1.95% | inactive | inactive | –
CC(C)(C)CC(C)(C)c1ccc(OCCO)cc1 | inactive | – | -28.8% | inactive | – | inactive | inactive | inactive | inactive | inactive | inactive | inactive | inactive | inactive | 5.17% | inactive | inactive | –
CO/N=C(/C(=O)N[C@@H]1C(=O)N2C(C(=O)O)=C(COC(N)=O)CS[C@H]12)c1ccco1 | inactive | 8.73% | -7.55% | inactive | inactive | inactive | inactive | inactive | inactive | inactive | inactive | inactive | inactive | inactive | 0.731% | inactive | inactive | –
OCl | inactive | -0.881% | -13.5% | inactive | inactive | inactive | inactive | inactive | inactive | inactive | inactive | inactive | inactive | inactive | 2.43% | inactive | inactive | –
CC1=CCC2CC1C2(C)C (configuration not stated) | inactive | 4.74% | -3.47% | inactive | inactive | inactive | inactive | inactive | inactive | inactive | inactive | inactive | inactive | – | 0.916% | inactive | inactive | –
O=P(O)(O)O | inactive | -12.4% | -8.72% | inactive | inactive | inactive | inactive | inactive | inactive | inactive | inactive | inactive | inactive | inactive | -0.448% | inactive | inactive | –
CCCCO | inactive | -5.68% and -4.88% | -12.4% and 2.4% | inactive | inactive | inactive | inactive | inactive | inactive | inactive | inactive | inactive | inactive | inactive | 0.832% and 0.952% | inactive | inactive | –

— PubChem BioAssay (NCATS)
